Records with an inconclusive call do not appear. The source made the active and inactive calls. Rule for the calls: active = hit-call score of the fitted dose curve at least 0.9, where 1 is the maximum; inconclusive = response in the unintended direction; inactive = score below 0.9.
Molecular target: Peroxisome proliferator-activated receptor gamma (Homo sapiens) (UniProt P37231)
Assay: ATG_PPARg_TRANS: Attagene TRANS-FACTORIAL HepG2 Assay for human Peroxisome Proliferator-activated Receptor-gamma (PPARg) (AID 2283007)
Experimental: ATG_TRANS is a cell-based, multiplexed-readout assay that uses HepG2, a human liver cell line, with measurements taken at 24 hours after chemical dosing in a 24-well plate.ATG_PPARg_TRANS is one of 30 assay component(s) measured or calculated from the ATG_TRANS assay. It is designed to make measurements of mRNA induction, a form of inducible reporter, as detected with fluorescence intensity signals by Reverse transcription polymerase chain reaction (RT-PCR) and Capillary electrophoresis technology.Data from the assay component ATG_PPARg_TRANS was analyzed into 1 assay endpoint. This assay endpoint, ATG_PPARg_TRANS, was analyzed in the positive analysis fitting direction relative to DMSO as the negative control and baseline of activity. Using a type of inducible reporter, measures of mRNA for gain-of-signal activity can be used to understand the reporter gene at the transcription factor-level as they relate to the gene PPARG. Furthermore, this assay endpoint can be referred to as a primary readout, because this assay has produced multiple assay endpoints where this one serves a reporter gene function. To generalize the intended target to other relatable targets, this assay endpoint is annotated to the nuclear receptor intended target family, where the subfamily is non-steroidal.
Human liver HepG2 cells are transiently transfected with multiple reporter transcription units (MRTUs) in 6-well plates using FuGene 6 reagent (Roche; 3 ml FuGene/1 mg DNA). The MRTU constructs are regulated by a cis-regulating element (promoter). […] A major difference between the CIS and TRANS system is that in CIS activities of endogenous TFs are measured, whereas the TRANS assay evaluates changes in activities of exogenous, chimeric NR-Gal4 proteins. […] At the end of 24 hour incubation, total RNA was isolated using TriZol reagent (Invitrogen). The isolated RNA is then reverse-transcribed using oligo(dT) primer and Mo-MLV reverse transcriptase (Invitrogen) with DNAse I (Ambion) treatment for 30 min. The one-tenth of the produced cDNA was amplified by PCR using Taq DNA polymerase (Invitrogen) and two reporter sequence-specific primers. The PCR products were fluorescently labeled by primer extension with 6-arboxyfluorescein (6-FAM) 5'-labeled reporter sequence-specific primer (2 min at 95 C, 20 s at 68 C and 10 min at 72 C) and these products were digested with 5U of HpaI (New England Biolabs) for 2h at 37 C. The fragments were purified using Qiaquick PCR columns (Qiagen), analyzed on an ABI 3130xL genetic analyzer (Applied Biosystems) with peak positions identified by using a set of X-rhodamine (ROX)-labeled MapMarker1000 molecular weight standards (BioVentures). The raw capillary electrophoresis data was processed using Attagraph software (Attagene).

Peroxisome proliferator-activated receptor gamma (Homo sapiens), sequence (P37231 whole entry, looked up): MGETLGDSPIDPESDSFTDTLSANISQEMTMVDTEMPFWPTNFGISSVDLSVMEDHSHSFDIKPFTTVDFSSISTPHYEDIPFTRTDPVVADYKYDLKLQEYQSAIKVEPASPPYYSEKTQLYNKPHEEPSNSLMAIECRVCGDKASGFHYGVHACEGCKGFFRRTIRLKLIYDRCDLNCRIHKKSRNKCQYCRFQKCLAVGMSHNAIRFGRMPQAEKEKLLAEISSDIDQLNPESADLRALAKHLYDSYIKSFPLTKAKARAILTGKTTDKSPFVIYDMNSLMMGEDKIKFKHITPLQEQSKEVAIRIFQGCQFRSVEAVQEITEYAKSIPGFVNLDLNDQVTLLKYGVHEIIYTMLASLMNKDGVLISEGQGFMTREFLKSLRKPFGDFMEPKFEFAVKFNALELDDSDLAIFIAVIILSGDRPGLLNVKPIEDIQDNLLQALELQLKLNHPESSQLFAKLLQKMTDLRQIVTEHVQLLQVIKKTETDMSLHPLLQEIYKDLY

Row | SMILES | outcome | AC50
1 | NCC1CCCC(CN)C1 (stereo not given) | inactive | 
2 | C[C@H]1C[C@@H](O)CC(C)(C)C1 | inactive | 
3 | O=C1OC(=O)c2c(Br)c(Br)c(Br)c(Br)c21 | inactive | 
4 | CC(=O)c1c(C)c([N+](=O)[O-])c(C(C)(C)C)c([N+](=O)[O-])c1C | inactive | 
5 | CCCCCCCC(=O)OCCCCCC | inactive | 
6 | COc1ccc(CCO)cc1 | inactive | 
7 | CC(C)=CCCC(C)CCOC=O (stereo not given) | inactive | 
8 | O=C(CS)OCCOC(=O)CS | inactive | 
9 | Cc1cc(=O)oc2cc(N(C)C)ccc12 | inactive | 
10 | CCOC(=O)C(C#N)=C(c1ccccc1)c1ccccc1 |  | 7.45 µM (active)
11 | CC=Cc1ccc(OCC)c(O)c1 |  | 31.8 µM (active)
12 | CSCCC=O |  | 56.3 µM (active)
13 | CCCCCC(C=O)=Cc1ccccc1 |  | 27.6 µM (active)
14 | CCCCN(CCCC)C(=O)N(CCCC)CCCC |  | 15.9 µM (active)
15 | CCCCCC(=O)CC | inactive | 
16 | CCCN(CCC)S(=O)(=O)c1ccc(C(=O)O)cc1 | inactive | 
17 | COC(=O)Nc1ccc(Cl)c(Cl)c1 |  | 27.4 µM (active)
18 | CCC1CCCCC1 | inactive | 
19 | CCOc1ccc(N=Nc2ccc(C=Cc3ccc(N=Nc4ccc(OCC)cc4)cc3S(=O)(=O)O)c(S(=O)(=O)O)c2)cc1 | inactive | 
20 | CC(=O)CC(=O)Nc1ccccc1 | inactive | 

Row | SMILES | outcome | AC50
21 | C=C(C)C(=O)OCC(CC)(COC(=O)C(=C)C)COC(=O)C(=C)C |  | 98.5 µM (active)
22 | CCCCC(CC)(CO)CO | inactive | 
23 | C=C(C)[C@@H]1CC=C(C)C(=O)C1 | inactive | 
24 | O=C(O)CCCCCCCCCCCC(=O)O | inactive | 
25 | CCOc1ccc(NC(=O)CC(C)O)cc1 (stereo not given) | inactive | 
26 | CC(C=O)Cc1ccc(C(C)(C)C)cc1 (stereo not given) |  | 79.1 µM (active)
27 | CCCCCCCCN1CCCC1=O | inactive | 
28 | CCCCCCOC(=O)C(C)C | inactive | 
29 | FC(F)(F)COCC(F)(F)F | inactive | 
30 | Cc1cc(S(=O)(=O)O)ccc1N=Nc1c(O)ccc2ccccc12 | inactive | 
31 | O=C1CCCC=CCCCCCCCCCC1 |  | 66.8 µM (active)
32 | CC(C)=CCCC(C)CC(=O)O (stereo not given) | inactive | 
33 | CC(C)CCCCCCCCCCCCCCC(=O)O |  | 30.2 µM (active)
34 | CC(=O)O[C@H]1C[C@@H]2CC[C@@]1(C)C2(C)C | inactive | 
35 | CC(=O)Nc1ccc(C(=O)CCl)cc1 |  | 2.31 µM (active)
36 | CCOC(=O)CC(C)O (stereo not given) | inactive | 
37 | O=CN1CCOCC1 | inactive | 
38 | c1ccc(CN(Cc2ccccc2)Cc2ccccc2)cc1 | inactive | 
39 | O=C(CC(=O)c1ccccc1)c1ccccc1 |  | 3.74 µM (active)
40 | O=C(c1ccccc1)C(O)c1ccccc1 (stereo not given) | inactive | 
